An excerpt weighted towards active compounds, which were near 3.2% of everything screened.
BRCT inh red: disrupts BRCA1 BRCT binding to phosphoprotein, red fluorophore readout; BRCT-phosphopeptide binding, red fluorescence polarization; Potency, µM (top dose mostly 76.9 µM), hits mostly inhibitors; 75,000 tested, 0.03% active; AID 892
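Rhodamine-labelled pBACH1 10-mer (100 nM) bound to BRCT domain (100 nM) at pH 7.3; compounds incubated 12 min room temperature, polarization read. Free peptide defines full inhibition; unlabelled decapeptide titrated as control.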
BRCT inh green: inhibitors of human BRCA1 BRCT-phosphoprotein interaction (green fluorophore); 75,000 tested, 0.05% active; Potency, µM (highest dose often 76.9 µM), usual class: inhibitors; P38398; BRCA1 BRCT-phosphopeptide binding, green fluorescence polarization; AID 875
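Fluorescence polarization: His-tagged BRCT (~35 kDa BRCA1 C-terminus, 250 nM) bound to 100 nM fluorescein-labeled phosphorylated 10-aa BACH1 peptide, pH 7.3 phosphate buffer with DTT and Tween 20. Compounds incubated 12 min at room temperature; inhibition read as lowered polarization.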
Pol III holo inh: inhibitors of bacterial DNA polymerase III holoenzyme; reconstituted DNA polymerase III holoenzyme replication, biochemical; Potency, µM (series often up to 57.1 µM); 71,000 tested, 0.25% active; AID 603
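Reconstituted *E. coli* holoenzyme (0.35 nM Pol III, 1 nM beta, 154 nM SSB, 2 nM primase) was preincubated with compound for 15 min at RT. Synthesis on 1.4 nM ssM13Gori ran 35 min, then was stopped with PicoGreen/EDTA and read as dsDNA fluorescence.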
YjeE inh: YjeE (TsaE) inhibition, E. coli. purified YjeE enzyme, qHTS inhibition assay. Potency, µM. 71,000 tested, 0.05% active. AID 605
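Purified YjeE (10 uM) with BODIPY Texas Red-labeled ADP probe (2 uM); compounds pin-transferred, 15 min at room temperature. Binding inhibition read as decreased fluorescence polarization; ADP titration as control.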
HEK293 cAMP cs: parental HEK293 cAMP activation (counter-screen). parental HEK293 CNG cAMP sensor, membrane potential fluorescence. Potency, µM (titrated, usually from 57.1 µM), hits mostly activators. 73,000 tested, 2.5% active. AID 938; also: nearly all actives have a fitted effect of over 55% in size
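Parental HEK 293 cells stably expressing a modified CNG channel (no TSHR) report cAMP rise as membrane depolarization. Membrane potential dye with 100 uM RO 20-1724 was loaded for 60 min at room temperature, then compound added for 30 min; fluorescence read at 590 nm.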
TSHR ag: TSH receptor (human) agonism. 73,000 tested, 0.48% active. Potency, µM (titrated, usually from 57.1 µM), actives largely listed as activators. HEK293-CNG-TSHR cells (CNG channel as cAMP sensor), membrane potential dye, cAMP. P16473; active = well fitted activation curve with a large enough effect in the main read-out, with a control signal flat, not every such curve was filed as active; inconclusive = small, poorly fitted or top-dose-only effect, or a change in a side signal; inactive = no such curve, though single readings can be large or run the other way; reference of the percent scale not stated here;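 also: the control signal comes from parental cells without the receptor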
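cAMP rise detected as CNG-channel membrane depolarization by fluorescent dye (emission 590 nm), 30 min after compound, following 60 min dye loading containing 100 uM RO 20-1724 at room temperature. Cells: TSHR/CNG HEK 293, with parental CNG HEK 293 as control.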
Of the large screens only hits and unclear results are named; the others gave an inactive call; ! = not active in a repeat. Unless noted, calls follow the shape of the dose curve; as a rule, active = well fitted curve in the direction sought with a large enough effect; inconclusive = small, poorly fitted or top-dose-only effect, or another doubt; inactive = no such curve, though single readings can be large; an effect the other way counts as inactive or inconclusive.

Cc1csc(SCC(=O)c2cc(C)n(Cc3cccs3)c2C)n1	HEK293 cAMP cs 16µM, TSHR ag inconclusive
COc1ccc(Oc2ncc3nc(C)c(=O)n(Cc4ccc(F)cc4)c3n2)cc1	HEK293 cAMP cs 16µM, TSHR ag inconclusive
Cn1c(CN2CCCCC2)nc2cc(NS(=O)(=O)c3ccc(Cl)cc3)ccc21	none
Cc1ccc(-c2noc(CCC(=O)NC3CCN(Cc4ccccc4)CC3)n2)cc1	HEK293 cAMP cs inconclusive, TSHR ag inconclusive
Cc1ccccc1CNc1ncnc2c1ncn2[C@@H]1O[C@@H](CO)[C@H](O)[C@@H]1O	HEK293 cAMP cs 7.9µM, TSHR ag inconclusive
CC(=O)Nc1nnc(SCC(=O)NCCOc2ccccc2)s1	none
CCSc1nc2c(c(=O)n(C)c(=O)n2C)n1Cc1ccc(Cl)cc1	HEK293 cAMP cs inconclusive, TSHR ag inconclusive
Cc1nc2ccccn2c1/C(O)=C1\C(=O)C(=O)N(CCN2CCOCC2)C1c1ccncc1 (configuration not stated)	none
COCCOC(=O)c1c(C)oc2ccc(OCc3cc(C(=O)OC)oc3C)cc12	HEK293 cAMP cs 25µM, TSHR ag inconclusive
Cc1ccc(C2C3CSCC=C3C(C#N)=C(N)C2(C#N)C#N)cc1 (configuration not stated)	TSHR ag 25µM
c1csc(CSc2nc3ccccc3s2)c1	none
O=C1CCC(c2ccccc2)(c2ccccc2)CC1	none
CC(C)c1nc(-c2c(N)n(C)c(=O)n(C)c2=O)sc1C(=O)C(C)(C)C	HEK293 cAMP cs 16µM, TSHR ag inconclusive
COc1ccc(C2c3c(oc4c(C)cc(C)cc4c3=O)C(=O)N2Cc2cccnc2)cc1OC (configuration not stated)	none
Cc1nc2cnc(N(C)C)nc2n(Cc2ccc(F)cc2)c1=O	HEK293 cAMP cs inconclusive, TSHR ag inconclusive
COC(=O)[C@@]1(Cc2ccc(F)cc2)[C@H]2c3cc(C(=O)N4CCCC4)n(CC4CC4)c3C[C@H]2CN1C(=O)c1ccccc1	HEK293 cAMP cs 4µM, TSHR ag inconclusive
C/C(=C\C(=O)Nc1cc(C)on1)c1ccccc1	none
CN(N=O)C(=O)N[C@H]1C(O)OC(CO)[C@@H](O)[C@H]1O (some centres not stated)	none
Cn1c(=O)c2c(nc(CN3CCN(c4ccc(F)cc4)CC3)n2CCN2CCOCC2)n(C)c1=O	none
O=c1c(CCc2ccccc2)nc2cnc(Nc3ccccc3)nc2n1Cc1cccs1	HEK293 cAMP cs 1.3µM, TSHR ag inconclusive
N=c1n(-c2ccccc2)c(O)cc(=O)n1-c1ccccc1	none
CCn1c(SCC(=O)N2c3ccccc3Sc3ccccc32)nc2c1c(=O)n(C)c(=O)n2C	TSHR ag 20µM
O=c1c(O)c(-c2ccccc2)oc2ccc3occc3c12	none (no result: Pol III holo inh, YjeE inh, HEK293 cAMP cs, TSHR ag)
CCOC(=O)c1ccccc1NC(=O)C1COc2ccccc2O1 (configuration not stated)	HEK293 cAMP cs 25µM, TSHR ag inconclusive
CCOC(=O)c1cccc(NC(=O)c2cc3sccc3n2C)c1	HEK293 cAMP cs 10µM, TSHR ag inconclusive
Cc1cc(C(=O)CSc2nnnn2C)c(C)n1-c1ccc2c(c1)OCCO2	HEK293 cAMP cs inconclusive, TSHR ag inconclusive
Cc1ccc(-c2cc(C(=O)N3CCOCC3)c3ccccc3n2)cc1	TSHR ag 25.1µM
COc1c(-c2ccccc2)oc2c(ccc3occc32)c1=O	HEK293 cAMP cs 39.8µM, TSHR ag inconclusive
O=C(Nc1ccccc1)N1CCC2(CC1)CCN(C(=O)c1csnn1)CC2	TSHR ag 4µM
COc1ccccc1-c1ccc2ncnc(NCc3cnc(C)cn3)c2c1	HEK293 cAMP cs 25µM, TSHR ag inconclusive
CCN(c1cccc(C(F)(F)F)c1)S(=O)(=O)c1ccc2c(c1)CCN2C(=O)C1CC1	HEK293 cAMP cs 25µM, TSHR ag inconclusive
O=C(Cc1nc2ccccc2[nH]1)NCc1ccco1	none
O=C(Nc1ccccc1)c1cccc(N2C(=O)CCC2=O)c1	none
CN1CCc2cc(Cl)c(O)cc2[C@@H](c2ccccc2)C1	HEK293 cAMP cs 25µM, TSHR ag inconclusive
Cc1cc(C)n(-c2nc3ccccc3nc2N2CCCCCC2)n1	HEK293 cAMP cs 20µM, TSHR ag inconclusive
CNC(=O)c1cc2c(cn1)[nH]c1ccccc12	HEK293 cAMP cs inconclusive, TSHR ag inconclusive
Cc1cccc(C)c1-n1nnnc1SCSc1nnnn1-c1c(C)cccc1C	HEK293 cAMP cs 16µM, TSHR ag inconclusive
CCC(=O)N[C@@H]1Cc2ccccc2[C@@H](c2ccccc2)C1	HEK293 cAMP cs 20µM, TSHR ag inconclusive
Cc1nc2cnc(N3CCOCC3)nc2n(CCc2ccccc2)c1=O	HEK293 cAMP cs 3.2µM, TSHR ag inconclusive
CC(=O)Nc1ccc(SCC(=O)c2cc(C)n(Cc3cccs3)c2C)cc1	HEK293 cAMP cs inconclusive, TSHR ag inconclusive
Cc1oc2cc3c(C(=O)N4CCN(C)CC4)c(C)oc3cc2c1C(=O)N1CCN(C)CC1	none
Cc1cc(C)n(Cc2ccccc2Cl)n1	none
c1ccc(-c2noc(CSc3nnc(Cc4cccs4)n3-c3ccccc3)n2)cc1	HEK293 cAMP cs 25.1µM, TSHR ag inconclusive
O=C(COc1ccc2ccccc2c1Br)N1CCN(c2ccccn2)CC1	none (no result: TSHR ag)
Cn1c(C(O)c2ccc(Cl)cc2)nc(Cl)c1Cl (configuration not stated)	none
CCN(CC)S(=O)(=O)c1cccc(-c2nnc(SCCOc3ccccc3C)o2)c1	HEK293 cAMP cs 16µM, TSHR ag inconclusive
COc1ccc(-c2nnc(SCC(=O)c3cc(C)n(Cc4cccs4)c3C)o2)cc1	Pol III holo inh inconclusive, HEK293 cAMP cs inconclusive, TSHR ag inconclusive
CCCCn1nnc(NC(=O)c2sc3cc(Cl)ccc3c2Cl)n1	HEK293 cAMP cs 25µM, TSHR ag inconclusive
CCOC(=O)c1[nH]c(C)c(C(=O)Nc2ccc3c(c2)CCC3)c1C	none
COC(=O)N1[C@H](Cc2ccccc2)C=C[C@]1(C)C(=O)O	none
COc1ccc(CN2C(=O)C(O)(CC(=O)c3c(C)n[nH]c3C)c3ccccc32)cc1OC (configuration not stated)	none
CC1(C)CC2CC(C)(CN2C(=O)COC(=O)c2ccc(Cl)cc2N)C1 (configuration not stated)	HEK293 cAMP cs 25µM, TSHR ag inconclusive
COC(=O)[C@@]1(Cc2ccc(F)cc2)[C@H]2c3cc(C(=O)N4CCCC4)n(Cc4ccc(C)o4)c3C[C@H]2CN1C(=O)c1ccccc1	HEK293 cAMP cs 32µM, TSHR ag inconclusive
COC(=O)[C@@]1(Cc2ccc(F)cc2)[C@H]2c3cc(C(=O)N4CCCC4)n(Cc4ccc(S(C)(=O)=O)cc4)c3C[C@H]2CN1C(=O)c1ccccc1	HEK293 cAMP cs 16µM, TSHR ag inconclusive
Cc1nnsc1NC(=O)OCC(C)C	HEK293 cAMP cs 13µM, TSHR ag inconclusive

Compound activity deposited in PubChem by National Center for Advancing Translational Sciences (NCATS).
